# Experimental data: PubChem BioAssay AID1416 (The Scripps Research Institute Molecular Screening Center, 2008)
# The campaign covered roughly 220,000 compounds. About 370 (0.17%) were called active. The list comes from a sample in which actives are over-represented; it also holds similar structures and randomly drawn compounds. A number with no mark means an inactive call.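 How the source made its calls: active means inhibition above the mean inhibition of all tested compounds plus 3 SD, set separately per screening campaign (cut at about 2.9% in these data); inactive means the rest.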
# Target: Eukaryotic translation initiation factor 2-alpha kinase 3 (Homo sapiens) (UniProt Q9NZJ5)
# Sequence (Q9NZJ5 whole entry, looked up, the tested form may be a part): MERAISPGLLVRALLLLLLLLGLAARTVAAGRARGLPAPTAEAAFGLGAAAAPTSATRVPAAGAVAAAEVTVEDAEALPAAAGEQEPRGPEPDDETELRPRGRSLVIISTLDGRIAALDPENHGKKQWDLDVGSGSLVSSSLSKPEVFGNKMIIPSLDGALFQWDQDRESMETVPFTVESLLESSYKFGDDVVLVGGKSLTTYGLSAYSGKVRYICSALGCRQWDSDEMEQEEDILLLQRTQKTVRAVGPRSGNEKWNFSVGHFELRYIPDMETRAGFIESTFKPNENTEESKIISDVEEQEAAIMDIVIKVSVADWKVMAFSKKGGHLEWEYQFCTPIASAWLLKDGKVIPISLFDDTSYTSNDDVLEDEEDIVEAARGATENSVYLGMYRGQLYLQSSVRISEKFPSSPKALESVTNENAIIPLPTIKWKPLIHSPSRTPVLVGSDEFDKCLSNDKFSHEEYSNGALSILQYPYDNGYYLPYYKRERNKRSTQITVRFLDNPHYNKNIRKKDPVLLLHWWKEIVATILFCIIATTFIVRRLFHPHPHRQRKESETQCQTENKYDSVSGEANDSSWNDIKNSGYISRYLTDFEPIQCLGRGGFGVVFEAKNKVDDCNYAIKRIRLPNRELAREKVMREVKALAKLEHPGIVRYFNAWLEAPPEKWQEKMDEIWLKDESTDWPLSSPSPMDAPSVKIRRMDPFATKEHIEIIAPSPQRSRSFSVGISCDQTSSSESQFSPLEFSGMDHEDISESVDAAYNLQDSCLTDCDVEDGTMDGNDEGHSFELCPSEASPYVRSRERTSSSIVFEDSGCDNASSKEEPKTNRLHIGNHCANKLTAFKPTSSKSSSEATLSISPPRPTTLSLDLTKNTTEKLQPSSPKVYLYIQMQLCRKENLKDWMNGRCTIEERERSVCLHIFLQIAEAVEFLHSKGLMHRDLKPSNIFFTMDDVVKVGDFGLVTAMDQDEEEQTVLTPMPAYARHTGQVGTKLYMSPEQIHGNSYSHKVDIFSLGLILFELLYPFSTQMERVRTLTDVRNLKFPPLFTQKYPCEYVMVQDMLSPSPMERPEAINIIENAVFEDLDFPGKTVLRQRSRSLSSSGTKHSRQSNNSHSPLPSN
# Test: SEAP translation reporter rise after PERK-DD activation – CHO PERK-DD cells, SEAP luminescence, HTS, PERK inhibitor project, primary screen (AID 1416);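 further: PERK kinase domain activated by AP20187 dimerizer at 100 nM; 0% = DMSO with dimerizer and 100% = rapamycin at 8.4 µM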
# Conditions: CHO PERK-DD fusion, at 5.6 µM, hits give high values
row,SMILES,inhibition
1,OCCN1CCN(C(=S)c2ccc(-c3ccccc3)cc2)CC1,0.18%
2,C=C(C)CSc1nnc(-c2ccc(C)cc2)n1N,0.46%
3,CC(=O)Nc1cccc(/C(C)=N/NC(=O)c2c(-c3ccccc3Cl)noc2C)c1,-0.07%
4,Cc1cc(NC(=O)COC(=O)COc2ccc(Cl)cc2C)c([N+](=O)[O-])cc1C,0.97%
5,Cc1ccc(N2C(=O)C(Cc3ccccc3)NC2=S)cc1 (stereo unspecified),-0.27%
6,Cc1nn(Cc2ccccc2Cl)c(C)c1NC(=O)Cn1nc([N+](=O)[O-])c(Cl)c1C,-0.58%
7,C#CCNC(=O)C1=C[C@@H](c2ccccc2)[C@H](CCCO)[C@@H](OCC)O1,0.82%
8,O=c1[nH][nH]c(=O)c2cc(N3CCCC3)ccc12,0.69%
9,CC(=O)NC(Cc1ccc(F)c(F)c1)C(=O)NC1CCN(C(=O)c2ccc(C)cc2)CC1 (stereo unspecified),0.06%
10,CCN(CCCNC(=O)C1CCN(S(=O)(=O)c2cnc[nH]2)CC1)c1ccccc1,-0.73%
11,Cc1cc(-c2n[nH]c(=S)n2-c2ccc(C)c(C)c2)no1,3.32% (active)
12,CCOC(=O)Cc1ncccc1C(=O)Nc1ccc(OC(F)(F)F)cc1,0.3%
13,Cc1noc(C)c1C(=O)OCC(=O)N1CCN(S(=O)(=O)c2ccc3ccccc3c2)CC1,1.94%
14,COCc1c(C(=O)N/N=C/C2CC=CCC2)nnn1-c1nonc1N (stereo unspecified),0.44%
15,COc1ccc(C2c3c(C)nn(-c4ccccc4)c3NC(=O)N2c2ccccc2)cc1 (stereo unspecified),-0.38%
16,Cc1ccc(S(=O)(=O)NCC(=O)N(CC(=O)NC(C)(C)C)Cc2cccs2)cc1,1.04%
17,CC(=O)N1CCN(S(=O)(=O)c2ccc(C)c([N+](=O)[O-])c2)C1C(C)C (stereo unspecified),0.34%
18,COc1cc(NS(=O)(=O)c2ccc(NC(=O)CN3C(=O)c4ccccc4C3=O)cc2)ncn1,2.32%
19,CN(C)/C=C(/C(=O)c1ccc(Cl)c(Cl)c1)c1nnnn1-c1ccccc1,1.85%
20,CCN(CC)CC1(O)CCN(C(=O)c2ccc(Cl)c(Cl)c2)CC1,1.07%
21,CCN(CC)CCNc1ccc(Cl)cc1[N+](=O)[O-],-0.09%

row,SMILES,inhibition
1,O=C(Nc1ccc2c(c1)C(=O)OC2)Nc1cccc2ccccc12,1.57%
2,Cc1nn(-c2ccccc2)c(-n2cccc2)c1C(=O)O,0.88%
3,O=C1CCC(=O)N1c1ccc(NCCc2ccccc2F)c([N+](=O)[O-])c1,-0.58%
4,O=C(Nc1ccccc1)OCc1cn(-c2ccc(Cl)cc2)nn1,1.21%
5,Cc1cccc(C)c1NC(=S)N(Cc1cccnc1)Cc1ccccc1Cl,-0.05%
6,Cc1cc(S(=O)(=O)NC2CCCCC2)ccc1OCC(=O)NCc1cccnc1,0.23%
7,O=C1COc2ccc(C(=O)COC(=O)c3cccnc3Cl)cc2N1,0.94%
8,CS/C(=C\[N+](=O)[O-])Nc1ccc(C)cc1,1.47%
9,CSc1ccccc1C(=O)NCc1ccccc1,1.84%
10,CC(C)CNC(=O)CC(NCC(C)C)C(=O)O (stereo unspecified),0.39%
11,c1nc(COc2nsnc2N2CCOCC2)cs1,0.89%
12,CC(NS(=O)(=O)c1ccccc1)c1n[nH]c(=S)n1-c1ccccc1 (stereo unspecified),3.52% (active)
13,Cc1c(-c2ccccc2)cn2c1-c1ccc(C)n1CC2,0.83%
14,COc1ccccc1CN(C)C(=O)C1(c2ccc(Cl)cc2)CC1,0.49%
15,CCOc1c(Br)cc(/C=C2\C(=O)N(CCC#N)N=C2C)cc1OC,1.06%
16,NC(=O)Cc1ccc2sc(-c3ccccc3)nc2c1,0%
17,COc1ccc(N2C(=O)C(Cc3ccccc3)NC2=S)cc1 (stereo unspecified),0.37%
18,C=C(C)C1CC=C(C)/C(=N\NC(=O)CNc2ccccc2OC)C1 (stereo unspecified),0.13%
19,O=C(NCCc1ccc(F)cc1)c1n[nH]c2ccccc12,0.75%
20,CCCn1nnnc1NC(=O)COc1ccc(Cl)cc1C,-0.15%
21,CCc1cc(C(N)=O)c(NC(=O)c2ccc(OC)cc2)s1,0.45%

row,SMILES,inhibition
1,COCCNC(=O)CN(C(=O)CCC(=O)Nc1cc(C)on1)c1ccc(C)cc1C,3.05% (active)
2,CSc1ccc(NC(=O)/C=C/C(=O)O)cc1,0.87%
3,Cc1ccc(Cl)c(NC(=O)CN(C)CC(=O)Nc2ccc(F)c(F)c2F)c1Cl,0.24%
4,Cc1ccc2c(c1)NCC(C(=O)NC1CCC(C)CC1)O2 (stereo unspecified),0.88%
5,O=[N+]([O-])/C(N=Nc1ccccc1)=N\Nc1ccccc1,0.56%
6,Nc1ccc(S(=O)(=O)Nc2nccc(/C=C/c3ccc(Br)s3)n2)cc1,1.17%
7,Cc1nn(CC2CC2)c(=O)n1N(C)c1ncc(C(F)(F)F)cc1Cl,1.31%
8,NCC(=O)c1cccc2ccc[n+]([O-])c12,-0.12%
9,COc1ccc2[nH]c(=S)cc(C)c2c1,3.26% (active)
10,CCCCn1nc(C(=O)Nc2ccc(S(=O)(=O)Nc3ncccn3)cc2)c2ccccc2c1=O,0.72%
11,CC(=O)C1(C)N(O)C(C)(C)C(c2cccs2)=[N+]1[O-] (stereo unspecified),0.19%
12,CC1CN(C2CCN(C(=O)COc3ccccc3)CC2)CC(C)O1 (stereo unspecified),0.89%
13,CCOc1ccc(CCNC(=O)C(CC)n2nc(C)n3c(cc4sccc43)c2=O)cc1OCC (stereo unspecified),-0.56%
14,CCc1ccc(N(CC(=O)Nc2sc3c(c2C(=O)OC)CCCC3)S(C)(=O)=O)cc1,0.54%
15,CS(=O)(=O)N(CC(=O)Nc1ccc(F)cc1F)c1cccc([N+](=O)[O-])c1,1.41%
16,O=C(c1cccc(S(=O)(=O)N2CCCC2)c1)N(Cc1ccco1)C1CCS(=O)(=O)C1 (stereo unspecified),0.31%
17,Cc1c(Cl)c([N+](=O)[O-])nn1CC(=O)NCC1CCCO1 (stereo unspecified),0.38%
18,Cc1cc(=O)[nH]c(N/N=C/c2c(C)nn(-c3ccccc3Cl)c2Cl)n1,0.41%
19,CC(=O)NCC(=O)N(Cc1ccco1)C1(C(=O)NC2CCCC2)CCCCC1,0.44%
